High-throughput results from PubChem BioAssay.
CendR NRP1 mod: modulators of CendR peptide binding to human neuropilin-1; FAM-RPARPAR peptide binding to NRP-1, fluorescence polarization; inhibition, % at 25 µM; AID 602438; hit rate 0.85% among 360,000;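 active = inhibition or corrected inhibition above about 18%, plus a signal ratio from 0.5 to 1.5, limit read from the data, passing the limit was not always enough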
A3A deaminase: inhibitors of human APOBEC3A DNA deaminase; recombinant A3A, FAM/TAMRA ssDNA deamination fluorescence; inhibition, % at 20 µM; hit rate 0.41% among 330,000; AID 493011;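 active = at least 40% inhibition at 20 µM here, with at most 30% in a related deaminase screen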;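 note: plate controls were A3A with DMSO for no effect and wells lacking A3A enzyme for full effect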
CR mimetic SO: caloric restriction mimetics inhibiting age-related superoxide in yeast; S. cerevisiae aged cells, superoxide DHE fluorescence; stronger effect = lower value; superoxide response (% of plate mean), % at 10 µM; hit rate 0.18% among 330,000; AID 2690;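 active = superoxide response under a set limit, about three screen SD below normal, cut at about 65% in these data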;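 note: yeast aged for seven days with compound at 30 °C before DHE staining; 100% = average MFI of all compound-treated wells on the plate with controls excluded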
M18AAP inhibitor: blocks P. falciparum M18 aspartyl aminopeptidase | recombinant PfM18AAP, H-Glu-NHMec fluorogenic cleavage | inhibition, % at 7.35 µM | hit rate 1.2% among 290,000 | AID 1822;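 active = inhibition above the campaign mean inhibition over all tested compounds plus 3 SD, cut at about 28% in these data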;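 note: 0% = plate median of test compound wells and 100% = 2 mM ZnCl2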
ALR H2O2 inh: blocks human ALR sulfhydryl oxidase activity; P55789; purified ALR, DTT oxidation, H2O2 HRP-luminol luminescence; inhibition, % (concentration not given with the values); hit rate 3.8% among 290,000;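 active = mean replicate inhibition above about 79%, with every replicate also reaching it, limit read from the data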
A3G deaminase: blocks human APOBEC3G single-stranded DNA deamination; recombinant A3G, ssDNA deamination FAM/TAMRA fluorescence; inhibition, % at 20 µM; hit rate 0.28% among 330,000; AID 493012;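 active = inhibition of at least 40% at 20 µM, with no more than 30% in the related APOBEC3A deaminase screen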;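 note: plate controls were DMSO wells with A3G for no effect and wells lacking A3G enzyme for full effect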
Active calls of the source: *; . = no result given. Most compounds without a hit are left out; they make up all but 5.2% or so of the library.

SMILES	CendR NRP1 mod	A3A deaminase	CR mimetic SO	M18AAP inhibitor	ALR H2O2 inh	A3G deaminase
c1ccc(-c2cnnc(SCc3cn4cccnc4n3)n2)cc1	-10.8	7.0	106.9	-9.9	18.9	-1.0
Cc1cc(Cl)ccc1OCC(=O)OCC(=O)NCCNC(=O)COC(=O)COc1ccc(Cl)cc1C	15.4	.	.	.	.	.
COc1ccc(S(=O)(=O)n2nc(OC(C)=O)cc2N)cc1	0.6	-0.8	.	12.5	97.6*	-5.9
Cc1cc(C=O)c(C)n1-c1ccc(N2CCCCC2)c([N+](=O)[O-])c1	40.8*	-4.7	90.7	-0.3	-26.7	-5.5
Nc1nc(Nc2ccccc2)nc(N2CCCC2)c1[N+](=O)[O-]	16.5	-4.6	97.8	4.5	12.3	-11.1
Cc1cc(C)n(CC(C)NCc2cn[nH]c2-c2cccc3ccccc23)n1 (stereo not given)	-11.7	-2.2	83.5	-0.8	-1.9	-10.5
CSc1nnc(N2C(=O)C(O)=C(C(=O)c3ccco3)C2c2ccc(F)cc2)s1 (stereo not given)	-21.0	.	99.9	2.7	9.8	.
CCC(=O)Nc1ccc(C(=O)CSc2nnc(-c3ccc(O)cc3)n2CC2CCCO2)cc1OC (stereo not given)	-7.1	0.5	86.2	-8.2	81.7*	-2.9
CCOC(=O)Cc1csc(NC(=O)CSc2nc(=O)[nH]c3c2CCCC3)n1	-7.3	-2.3	101.3	.	96.3*	-8.4
CC1(c2ccccc2)NC(=O)N(CC(=O)Nc2ccc(S(=O)(=O)Nc3ncccn3)cc2)C1=O (stereo not given)	4.3	-0.7	95.0	.	98.5*	-4.9
COc1ccc(C(=O)Nc2ncc3c(n2)CC(c2ccco2)CC3=O)cc1 (stereo not given)	35.7*	5.2	97.0	3.7	-11.9	1.2
COc1c(Cl)cc(-c2noc(C)c2C(=O)NC(C)C)cc1Cl	-0.6	-1.0	104.9	-0.3	93.3*	-5.3
Cc1sc2nc(SCC(=O)C(C)(C)C)n(Cc3ccco3)c(=O)c2c1C	-7.4	1.2	101.7	-14.6	-7.1	-3.6
CCC(CC)C1C(C#N)=C(N)Oc2n[nH]c(C)c21 (stereo not given)	-9.7	-0.2	94.1	4.8	6.2	-3.6
Cn1ccc2c(N3c4ccccc4CCc4ccccc43)cc3c(c21)C1CCC3C1 (stereo not given)	-13.8	.	.	.	.	.
O=C(Cn1c(=O)oc2cc(S(=O)(=O)N3CCCCCC3)ccc21)NC1CCCCC1	-2.1	7.3	93.4	.	-3.1	2.2
Cc1ccc(NC2CCCN(C(=O)CCc3scnc3C)C2)cc1C (stereo not given)	1.7	-0.1	101.3	10.9	99.2*	39.8
Fc1ccc(-n2nnc(-c3cccnc3)n2)cc1	26.9*	-3.7	.	7.1	.	-9.9
S=C(NCCN1CCOCC1)Nc1ccc(Nc2ccccc2)cc1	-3.6	-5.5	95.7	4.0	99.1*	-3.3
CSc1nc(C(=O)N2CCCC(Nc3ccc(C)c(C)c3)C2)cs1 (stereo not given)	17.8	2.9	89.7	1.0	98.4*	-1.4
Nc1c(O)ccc2c1C(=O)c1ccccc1C2=O	.	.	120.1	9.4	98.7*	.
Cc1nc(SCC(=O)NC(C)(C#N)C2CC2)c2c(-c3cccs3)csc2n1 (stereo not given)	4.3	2.7	102.0	-2.0	.	-3.4
CCn1cc(-c2ccccc2)c(C(=O)O)c1-c1ccc(OC)cc1	11.1	-7.2	100.0	.	84.6*	3.5
CCOC(=O)Cc1csc(NC(=O)CSc2nc(-c3ccccc3)c(C#N)c(=O)[nH]2)n1	-0.2	1.3	89.8	-8.9	98.3*	-0.6
O=C(COc1ccc(Br)cc1CO)Nc1ccc(F)cc1	26.2*	-9.8	99.1	2.2	-0.2	-3.8
SMILES	CendR NRP1 mod	A3A deaminase	CR mimetic SO	M18AAP inhibitor	ALR H2O2 inh	A3G deaminase
COC(=O)c1nc[nH]c1C(=O)OC	3.3	-1.0	119.1	4.3	2.1	-3.4
NNC(=O)c1ccc(N2CCCCCC2)c([N+](=O)[O-])c1	31.2*	-8.2	95.0	-4.0	-7.0	-4.7
CN(C)c1ccc(NC(=S)NCC2CCCO2)cc1 (stereo not given)	4.4	-1.8	102.3	-2.0	99.5*	2.9
Cn1c(=O)c2c(nc(CN3CCN(c4ccccc4)CC3)n2Cc2c(F)cccc2Cl)n(C)c1=O	1.9	2.0	99.7	-12.9	97.3*	-7.8
CCc1nnc(NC(=O)c2c(-c3ccccc3)noc2C)s1	5.8	-3.1	105.3	-1.7	12.3	-11.7
COC(=O)c1ccncc1C(=O)Nc1ccc(Oc2ncc(C(F)(F)F)cc2Cl)cc1	5.0	-1.1	116.6	5.0	1.2	-6.1
C/C(=N/NC(=O)c1cc2ccccc2cc1O)C1C(=O)c2ccccc2C1=O	-58.1	-1.2	97.2	20.8	12.5	-3.9
